# Unmarked numbers belong to inactive results. Results filed as inconclusive are left out. Entries that show only a call come without a potency. Calls of active or inactive are those of the source. Unless noted, calls come from the whole dose curve; as a rule, active = well fitted curve in the direction sought with a large enough effect; inconclusive = small, poorly fitted or top-dose-only effect, or another doubt; inactive = no such curve, though single readings can be large; an effect the other way counts as inactive or inconclusive.
# What was measured:
# [1] = target: Glucocorticoid receptor (Homo sapiens) (UniProt P04150); assay: GR-EFC Redistribution (AID 451; calls by dose curve; note: potency is the fitted concentration of half-maximal effect); conditions: CHO-K1 GR-EFC translocation, beta-gal luminescence, 2 h
# Outline: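 Translocation of GR-ED fusion to nuclear EA restores b-gal, read by luminescence after 1 h room-temperature detection. Engineered CHO-K1 biosensor cells, 1,000/well, exposed 2 h at 37 C to titrations up to 46 uM final.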
# [2] = target: Mitogen-activated protein kinase 10 (Mus musculus) (UniProt Q61831); assay: JNK3 AlphaScreen Assay (AID 530; active = well fitted curve in either direction with a large enough effect, not every such curve was filed as active;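 note: kinase came from lysate of stimulated human HepG2 cells; signal reports phosphorylation of biotinylated GST-cJun 1-79 at Ser73 with 10 µM ATP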); conditions: JNK3 lysate, c-Jun phosphorylation; series mostly up to 57.1 µM
# Outline: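 qHTS titrations with 15 min compound pre-incubation before adding ATP (10 uM final). Read-out: AlphaScreen of Ser73-phosphorylated biotin-GST-cJun using HepG2 lysate JNK3 activated by IL-1β and TNFα.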
# [3] = target: 3',5'-cyclic-AMP phosphodiesterase 4B (Homo sapiens) (UniProt Q07343); assay: qHTS Assay for Inhibitors of PDE-IV (AID 607; active = well fitted activation curve with a large enough effect in the main read-out, with a control signal flat, not every such curve was filed as active); conditions: HEK293 ACTOne CNG channel cells, membrane potential fluorescence; series mostly up to 22.9 µM
# Outline: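 Cell-based read-out of cAMP via a modified cyclic nucleotide-gated channel and membrane potential dye (535/590 nm) in HEK293 cells expressing PDE4 endogenously. Compounds tested up to 22.9 uM final; 100 uM RO 20-1724 reference.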
# [4] = target: Cytochrome P450 2D6 (Homo sapiens) (UniProt P10635); assay: qHTS Assay for Inhibitors and Substrates of Cytochrome P450 2D6 (AID 891); conditions: recombinant CYP2D6, luciferin-ME EGE luminescence; series mostly up to 57.1 µM; note: nearly all actives have a fitted effect of over 60% in size; note: potency is the fitted concentration of half-maximal effect
# Outline: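 Luminescent read-out of luciferin formed by 5 nM human CYP2D6 demethylating 30 uM Luciferin-ME EGE (Km level) over 60 min at room temperature after NADPH regeneration addition. Data normalized to full inhibition by 1.43 uM quinidine.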
# [5] = target: Cytochrome P450 2C19 (Homo sapiens) (UniProt P33261); assay: qHTS Assay for Inhibitors and Substrates of Cytochrome P450 2C19 (AID 899); conditions: recombinant CYP2C19, luciferin-H EGE luminescence; series mostly up to 57.1 µM; note: nearly all actives have a fitted effect of over 60% in size; note: potency is the fitted concentration of half-maximal effect
# Outline: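 Reactions contain 5nM enzyme, 10uM Luciferin-H EGE (KM) and 50mM KPO4; compound preincubates 10 min at 37C, NADPH regeneration starts turnover for 60 min. Luminescence after detection reagent gives activity.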
# [6] = target: Alpha-galactosidase (Coffea arabica) (UniProt Q42656); assay: Counterscreen for Glucocerebrosidase Inhibitors: qHTS Assay for Coffee Bean alpha-Galactosidase at pH 4.5 (AID 957); conditions: purified coffee bean alpha-galactosidase, fluorogenic substrate; series mostly up to 76.9 µM
# Outline: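 Fluorogenic qHTS at pH 4.5 (citrate buffer with Tween-20): 2 nM enzyme, 80 uM 4-MU-alpha-galactoside substrate, compound titrated 0.7 nM to 77 uM, 20 min room temperature. Glycine/NaOH stop; 4-MU read Ex 365/Em 440; Hill-equation AC50 against no-enzyme and enzyme controls.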
# [7] = target: Alpha-galactosidase (Coffea arabica) (UniProt Q42656); assay: Counterscreen for Glucocerebrosidase Inhibitors: qHTS Assay for Coffee Bean alpha-Galactosidase at pH 5.9 (AID 998); conditions: coffee bean alpha-galactosidase enzyme assay; series mostly up to 76.9 µM
# Outline: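 Fluorogenic 4-MU substrate hydrolysis, 80 uM substrate and 2 nM coffee bean alpha-galactosidase, pH 5.9 citrate buffer, 20 min at room temperature, then NaOH/glycine stop. Titration 0.7 nM–77 uM, normalized to no-enzyme and enzyme controls, AC50 via Hill equation.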
# [8] = target: Tyrosyl-DNA phosphodiesterase 1 (Homo sapiens) (UniProt Q9NUW8); assay: Confirmation Assay for Inhibitors of Tyrosyl-DNA Phosphodiesterase (TDP1) (AID 489007); conditions: recombinant human TDP1 enzymatic activity, dose-response; note: potency is the fitted concentration of half-maximal effect; nearly all actives have a fitted effect of over 40% in size
# Outline: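 AlphaScreen assay of tyrosine-FITC cleavage from a biotinylated DNA substrate (15 nM) by E. coli-expressed human Tdp1 (1 nM). Sequence: compound preincubation 15 min, reaction 5 min, bead detection 10 min, all at room temperature. No-enzyme wells give maximum signal.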
# Alpha-galactosidase (Coffea arabica), sequence (Q42656 whole entry, looked up): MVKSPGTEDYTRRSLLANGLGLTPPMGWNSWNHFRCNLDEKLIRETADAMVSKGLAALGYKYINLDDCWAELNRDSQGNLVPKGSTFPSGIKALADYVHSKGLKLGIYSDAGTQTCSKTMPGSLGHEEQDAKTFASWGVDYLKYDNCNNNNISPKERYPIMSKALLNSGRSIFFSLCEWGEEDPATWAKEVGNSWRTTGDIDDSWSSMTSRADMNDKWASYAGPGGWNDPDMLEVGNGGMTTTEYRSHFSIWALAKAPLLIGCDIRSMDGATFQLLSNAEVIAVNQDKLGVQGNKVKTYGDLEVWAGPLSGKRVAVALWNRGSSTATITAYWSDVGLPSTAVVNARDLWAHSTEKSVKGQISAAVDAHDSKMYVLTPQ
# Tyrosyl-DNA phosphodiesterase 1 (Homo sapiens), sequence (Q9NUW8 whole entry, looked up): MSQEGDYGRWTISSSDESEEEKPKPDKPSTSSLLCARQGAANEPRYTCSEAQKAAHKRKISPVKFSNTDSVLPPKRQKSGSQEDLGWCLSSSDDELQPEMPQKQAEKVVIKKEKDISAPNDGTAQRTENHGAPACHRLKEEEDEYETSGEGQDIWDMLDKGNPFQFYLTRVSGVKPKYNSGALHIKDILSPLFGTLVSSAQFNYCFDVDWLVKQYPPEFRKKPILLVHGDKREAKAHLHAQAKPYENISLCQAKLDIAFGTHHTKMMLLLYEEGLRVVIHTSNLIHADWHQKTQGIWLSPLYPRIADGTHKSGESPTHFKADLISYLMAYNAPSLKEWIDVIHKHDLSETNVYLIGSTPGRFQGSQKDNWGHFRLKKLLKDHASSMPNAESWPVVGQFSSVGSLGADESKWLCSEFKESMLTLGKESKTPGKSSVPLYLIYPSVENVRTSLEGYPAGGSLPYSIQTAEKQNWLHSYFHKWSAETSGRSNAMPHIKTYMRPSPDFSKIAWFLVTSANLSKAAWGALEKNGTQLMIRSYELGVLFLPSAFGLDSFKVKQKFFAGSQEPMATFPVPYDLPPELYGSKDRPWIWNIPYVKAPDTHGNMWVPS
# Cytochrome P450 2D6 (Homo sapiens), sequence (P10635 whole entry, looked up): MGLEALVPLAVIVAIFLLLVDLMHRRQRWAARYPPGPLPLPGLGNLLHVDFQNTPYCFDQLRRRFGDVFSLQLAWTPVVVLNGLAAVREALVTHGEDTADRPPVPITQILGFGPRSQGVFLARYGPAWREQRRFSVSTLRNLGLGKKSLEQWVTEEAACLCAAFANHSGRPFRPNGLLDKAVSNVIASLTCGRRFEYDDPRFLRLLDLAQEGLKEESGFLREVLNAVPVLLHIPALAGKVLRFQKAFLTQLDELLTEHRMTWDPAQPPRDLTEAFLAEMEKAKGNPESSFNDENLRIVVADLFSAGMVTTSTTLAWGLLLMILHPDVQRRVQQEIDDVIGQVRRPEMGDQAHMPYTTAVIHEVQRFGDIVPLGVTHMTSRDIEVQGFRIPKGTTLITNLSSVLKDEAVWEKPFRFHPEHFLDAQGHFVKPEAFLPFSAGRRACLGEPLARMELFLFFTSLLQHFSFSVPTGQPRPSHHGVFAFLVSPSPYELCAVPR
# Glucocorticoid receptor (Homo sapiens), sequence (P04150 whole entry, looked up, the tested form may be a part): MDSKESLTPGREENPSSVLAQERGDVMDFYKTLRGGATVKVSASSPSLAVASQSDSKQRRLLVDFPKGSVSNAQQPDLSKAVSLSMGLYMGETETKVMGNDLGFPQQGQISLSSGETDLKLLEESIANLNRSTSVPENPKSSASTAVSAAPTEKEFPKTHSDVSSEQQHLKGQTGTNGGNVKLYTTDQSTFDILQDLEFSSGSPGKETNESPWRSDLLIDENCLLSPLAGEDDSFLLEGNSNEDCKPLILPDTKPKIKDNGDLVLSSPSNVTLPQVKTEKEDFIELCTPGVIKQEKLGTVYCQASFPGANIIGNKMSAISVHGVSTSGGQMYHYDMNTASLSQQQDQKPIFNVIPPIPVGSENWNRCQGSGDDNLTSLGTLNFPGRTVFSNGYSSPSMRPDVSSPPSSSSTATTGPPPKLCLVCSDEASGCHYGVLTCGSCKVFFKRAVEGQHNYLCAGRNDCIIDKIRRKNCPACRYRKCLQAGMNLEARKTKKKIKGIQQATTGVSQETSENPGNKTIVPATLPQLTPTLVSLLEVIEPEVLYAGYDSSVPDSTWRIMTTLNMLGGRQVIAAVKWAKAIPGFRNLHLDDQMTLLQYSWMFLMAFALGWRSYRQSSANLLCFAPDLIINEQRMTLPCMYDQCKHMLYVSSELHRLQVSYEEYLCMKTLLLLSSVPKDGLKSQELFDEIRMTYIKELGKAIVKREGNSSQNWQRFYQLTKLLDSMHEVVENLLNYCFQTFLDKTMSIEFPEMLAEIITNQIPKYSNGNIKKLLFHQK
# Cytochrome P450 2C19 (Homo sapiens), sequence (P33261 whole entry, looked up): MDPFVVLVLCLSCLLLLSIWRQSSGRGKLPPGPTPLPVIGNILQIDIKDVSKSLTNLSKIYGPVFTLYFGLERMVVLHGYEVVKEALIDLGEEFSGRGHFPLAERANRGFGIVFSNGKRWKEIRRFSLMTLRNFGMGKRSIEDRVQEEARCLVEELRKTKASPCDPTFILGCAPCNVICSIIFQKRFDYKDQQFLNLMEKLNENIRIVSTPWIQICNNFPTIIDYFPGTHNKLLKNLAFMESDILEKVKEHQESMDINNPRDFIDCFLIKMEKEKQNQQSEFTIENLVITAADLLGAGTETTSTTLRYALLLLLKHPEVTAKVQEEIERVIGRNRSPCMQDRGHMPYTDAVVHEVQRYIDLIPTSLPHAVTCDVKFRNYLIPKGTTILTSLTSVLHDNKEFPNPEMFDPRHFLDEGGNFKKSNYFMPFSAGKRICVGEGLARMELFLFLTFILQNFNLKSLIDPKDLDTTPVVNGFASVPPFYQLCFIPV
# 3',5'-cyclic-AMP phosphodiesterase 4B (Homo sapiens), sequence (Q07343 whole entry, looked up): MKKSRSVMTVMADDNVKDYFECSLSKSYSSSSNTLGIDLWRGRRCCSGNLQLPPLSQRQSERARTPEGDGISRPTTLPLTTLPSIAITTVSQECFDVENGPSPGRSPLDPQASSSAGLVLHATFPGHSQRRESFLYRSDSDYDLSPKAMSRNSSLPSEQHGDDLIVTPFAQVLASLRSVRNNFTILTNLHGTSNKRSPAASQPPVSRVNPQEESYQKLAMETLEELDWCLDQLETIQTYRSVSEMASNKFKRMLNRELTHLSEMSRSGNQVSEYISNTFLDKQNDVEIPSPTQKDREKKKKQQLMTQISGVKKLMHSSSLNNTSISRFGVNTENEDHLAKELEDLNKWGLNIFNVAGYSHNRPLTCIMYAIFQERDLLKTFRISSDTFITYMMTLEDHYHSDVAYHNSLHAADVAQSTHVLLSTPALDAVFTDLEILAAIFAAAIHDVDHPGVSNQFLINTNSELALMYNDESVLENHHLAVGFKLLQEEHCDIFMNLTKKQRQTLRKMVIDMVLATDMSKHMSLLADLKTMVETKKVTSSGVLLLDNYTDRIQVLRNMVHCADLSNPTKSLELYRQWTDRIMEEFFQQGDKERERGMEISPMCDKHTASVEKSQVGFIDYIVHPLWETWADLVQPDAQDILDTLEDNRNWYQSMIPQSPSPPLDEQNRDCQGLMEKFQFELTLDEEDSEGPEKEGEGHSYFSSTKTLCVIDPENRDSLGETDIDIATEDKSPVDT
structure (smiles),measurement,setting,value
C=C[C@@H]1CN2CC[C@@H]1C[C@H]2[C@H](O)c1ccnc2ccccc12,Potency,[1],> 46 µM
same,outcome,[2],inactive
same,outcome,[3],inactive
same,Potency,[4],3.98 µM (active)
same,Potency,[5],inactive
CN[C@@H](C)[C@@H](O)c1ccccc1,Potency,[1],> 46 µM
same,outcome,[3],inactive
same,Potency,[4],12.6 µM (active)
same,Potency,[5],1.58 µM (active)
C=CCCN1C[C@@H]2C[C@H](C1)c1cccc(=O)n1C2,Potency,[1],> 46 µM
same,outcome,[2],inactive
same,Potency,[4],inactive
same,Potency,[5],inactive
NCCC(=O)NCCc1cnc[nH]1,outcome,[6],inactive
same,outcome,[7],inactive
NCCNS(=O)(=O)c1cccc2cnccc12,outcome,[6],inactive
same,outcome,[7],inactive
Cn1cnc2c(NC3CCCC3)ncnc21,outcome,[6],inactive
same,outcome,[7],inactive
CC(N)=NCc1cccc(CN)c1,outcome,[6],inactive
N=C(N)SCCc1cccc(CCSC(=N)N)c1,outcome,[6],inactive
same,outcome,[7],inactive
CN(C)c1ccc(/C=C2/C(=O)NC(=O)N(Cc3ccco3)C2=O)cc1,Potency,[8],100 µM (active)
NCCNC(=O)c1ccc(Cl)cc1,outcome,[6],inactive
same,outcome,[7],inactive
CCc1nnc(NC(=O)CSc2ccc(-c3ccco3)nn2)s1,Potency,[8],15.8 µM (active)
O=C(Cc1ccc(Cl)c(Cl)c1)OCCN1CCCC1,outcome,[6],inactive
same,outcome,[7],inactive
CN(C)CCCCSC(=N)N,outcome,[6],inactive
same,outcome,[7],inactive
[O]=[Sb]([OH])([OH])[c]1ccccc1,Potency,[8],6.31 µM (active)
NC(=NCCC[C@H](N)C(=O)O)NO,outcome,[6],inactive
CCCn1c(=O)c2[nH]c(-c3ccc(OCC(=O)Nc4ccc(C#N)cc4)cc3)nc2n(CCC)c1=O,outcome,[6],inactive
COc1ccc2c(c1)c(CC(=O)N1CCOCC1)c(C)n2C(=O)c1ccc(Cl)cc1,outcome,[7],inactive
CCCCN1CCC(COC(=O)c2cc(Cl)c(N)c3c2OCCO3)CC1,outcome,[6],inactive
same,outcome,[7],inactive
O=C(O)c1cc(=O)c2ccc(Cl)cc2[nH]1,outcome,[6],inactive
same,outcome,[7],inactive
CCCC(=O)NCCc1c2n(c3ccc(OC)cc13)Cc1ccccc1-2,outcome,[6],inactive
same,outcome,[7],inactive
CCCNC[C@H](O)COc1ccccc1C(=O)CCc1ccccc1,outcome,[6],inactive
same,outcome,[7],inactive
Oc1cc(O)c2c(c1)OC(c1cc(O)c(O)c(O)c1)C(O)C2 (stereo unspecified),Potency,[8],5.01 µM (active)
O=c1c2ccccc2nc(/C=C/c2cccnc2)n1Cc1ccccc1,Potency,[8],14.1 µM (active)
Cc1cc(N)c2ccccc2[n+]1CCCCCCCCCCCCCC[n+]1c(C)cc(N)c2ccccc21,outcome,[6],inactive
same,outcome,[7],inactive
O=C(Nc1cc(C(=O)Nc2ccc(S(=O)(=O)O)cc2S(=O)(=O)O)cc(C(=O)Nc2ccc(S(=O)(=O)O)cc2S(=O)(=O)O)c1)Nc1cc(C(=O)Nc2ccc(S(=O)(=O)O)cc2S(=O)(=O)O)cc(C(=O)Nc2ccc(S(=O)(=O)O)cc2S(=O)(=O)O)c1,outcome,[7],inactive
O=S(=O)(O)C1CCNCC1,outcome,[6],inactive
same,outcome,[7],inactive
CCSC(N)=Nc1ccc(C(F)(F)F)cc1,outcome,[6],inactive
same,outcome,[7],inactive
NCCCCCCNS(=O)(=O)c1cccc2c(Cl)cccc12,outcome,[6],inactive
same,outcome,[7],inactive
CC(C)C[C@H](N)CSSC[C@@H](N)CC(C)C,outcome,[6],inactive
same,outcome,[7],inactive
COc1ccc2c(c1)c(CC(=O)O)c(C)n2Cc1ccc(F)cc1,outcome,[6],inactive
same,outcome,[7],inactive
CC(C)(O/N=C(\C(=O)N[C@@H]1C(=O)N2C(C(=O)[O-])=C(C[n+]3ccccc3)CS[C@@H]12)c1csc(N)n1)C(=O)O,Potency,[8],15.8 µM (active)
C[C@H](CCC(=O)O)[C@H]1CC[C@@H]2[C@H]3CC[C@H]4C[C@H](O)CC[C@]4(C)[C@@H]3CC[C@@]21C,Potency,[8],100 µM (active)
COc1ccccc1NC(=O)Nc1nc(-c2cccnc2)nc2ccccc12,outcome,[6],inactive
same,outcome,[7],inactive
COc1[nH]c2ccc(F)cc2c1C(=O)OCC1CCN(CCNS(C)(=O)=O)CC1,outcome,[6],inactive
same,outcome,[7],inactive
C[N+](C)(C)CCC(=O)c1cccc2ccccc12,outcome,[6],inactive
same,outcome,[7],inactive
COC(=O)c1c(-c2cc(OC)c(OC)c(OC)c2)c2ccc(OCc3ccccn3)cc2c(=O)n1-c1ccc(N)cc1,outcome,[6],inactive
same,outcome,[7],inactive
CC(=O)NCCc1ccc(O)c(O)c1,outcome,[6],inactive
same,outcome,[7],inactive
Cc1cccc(C)c1NC(=O)C[N+](C)(C)C,outcome,[6],inactive
same,outcome,[7],inactive
N#Cc1c(-c2ccccc2)no[n+]1[O-],outcome,[6],inactive
same,outcome,[7],inactive
O=C1NC(=O)N(c2ccc3c(c2)OCO3)C(=O)/C1=C\c1ccc(-c2ccccc2C(=O)O)o1,Potency,[8],3.16 µM (active)
Cc1cc(C)c(NC(=O)C[C@H](CC(=O)O)c2cccc3ccccc23)c(C(=O)N2CCC3(CCCC3)CC2)c1,outcome,[6],inactive
same,outcome,[7],inactive

# — PubChem BioAssay (NCATS)
